In PubChem BioAssay:
Records with an inconclusive call do not appear. Active and inactive are the calls of the source.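 The calls were made as follows, unless noted: active = inhibition above the screen-wide mean plus 3 SD, about 51%; inactive = the rest.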

What was measured:
[1] = rapamycin-like changes in RPL19A-GFP expression – cell-based, S. cerevisiae, multiplex flow cytometry, primary screen (AID 1862; in the data active = percent of DMSO control GFP below about 86%;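 also: lower values mimic rapamycin by blocking the RPL19A rise seen in DMSO cells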); details: S. cerevisiae RPL19A-GFP strain, flow cytometry fluorescence, 3 h; at 10 µM; stronger effect = lower value
[2] = TOR pathway GLN3 branch reporter MEP2-GFP changes – S. cerevisiae, multiplex flow cytometry, primary screen (AID 1867;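 active = GFP response, as percent of the DMSO control, above the screen-wide mean plus 3 SD, about 139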;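 also: median GFP channel fluorescence of barcode-gated MEP2-GFP cells measured by flow cytometry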); details: S. cerevisiae MEP2-GFP strain, 3 h, at 10 µM, stronger effect = higher value, 100% means same as DMSO wells
[3] = TOR pathway RTG branch CIT2 reporter changes – S. cerevisiae, GFP fusion, multiplex flow cytometry, primary screen (AID 1870;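 active = percent response above a set limit, the screen-wide mean plus 3 SD, cut at about 130% in these data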;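 also: barcoded CIT2-GFP strain pooled with four other GFP strains with rapamycin as positive control; median GFP fluorescence per well over plate mean of DMSO wells so 100% = DMSO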); details: S. cerevisiae CIT2-GFP expression, 3 h, at 10 µM, stronger effect = higher value
[4] = TOR pathway LAP4-GFP level changes – S. cerevisiae, multiplex flow cytometry, primary screen (AID 1873;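 active = GFP signal, as percent of the solvent control, above the screen mean plus 3 SD, about 149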); details: S. cerevisiae LAP4-GFP expression, 3 h, at 10 µM, stronger effect = higher value
[5] = yeast AGP1-GFP level changes, GLN3 branch – cell-based, multiplex flow cytometry, S. cerevisiae, primary screen (AID 1887;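 active = GFP signal above the screen-wide mean plus 3 SD, that is over about 124.5% of the solvent control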;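 also: AGP1-GFP fusion strain of S. cerevisiae within a five-strain barcoded multiplex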); details: 3 h, at 10 µM, stronger effect = higher value
[6] = hit retest on RPL19A-GFP reporter strain – cell-based, S. cerevisiae, flow cytometry, cherry picks, mother/daughter gates, confirmation (AID 2270;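 active = GFP response below 50% of the DMSO control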); details: 3 h, at 10 µM, stronger effect = lower value, 100 = same GFP as DMSO wells
[7] = yeast TOR pathway reporter LAP4-GFP change – cell-based, cherry picks, flow cytometry, mother/daughter gates, confirmation (AID 2271;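 active = GFP response above 150% of the DMSO control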;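 also: ratio of sample to DMSO plate mean so 100% equals DMSO level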); details: S. cerevisiae LAP4-GFP strain, 3 h, at 10 µM, stronger effect = higher value, 100 means same as DMSO control
[8] = TOR pathway reporter MEP2-GFP, retest of hits – S. cerevisiae, flow cytometry GFP, cherry picks, confirmation (AID 2272;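 active = GFP response above 150% of the DMSO control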;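 also: ratio of well signal to plate DMSO mean so 100% equals DMSO level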); details: S. cerevisiae MEP2-GFP strain, 3 h, at 10 µM, stronger effect = higher value
[9] = TOR pathway CIT2 reporter hit retest – S. cerevisiae, GFP fusion, cherry picks, mother/daughter gates, confirmation (AID 2274;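 active = GFP response above 150% of the DMSO level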); details: S. cerevisiae CIT2-GFP strain, flow cytometry, 3 h, at 10 µM, stronger effect = higher value
[10] = reduced mouse 2C T cell binding to pMHC/ICAM-1 vesicles – MLPCN validation set, flow cytometry, LFA-1/ICAM-1 modulator project, pilot screen (AID 2523;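 active = response below a set limit, under 55% cells CD8-positive and vesicle-bound, and CD8 cells' 90th-percentile brightness under 279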;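 as to vesicle binding response: mean PE anti-B7-1 fluorescence of CD8+ cells relative to row control; 100% = QL9-loaded vesicles with DMSO vehicle in the same plate row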); details: 2C mouse CD8+ T cells, at 7 µM, stronger effect = lower value; double positive events: measured here: CD8+/vesicle+ event percentage
[11] = molecular target: Integrin beta-1 (Homo sapiens) + Integrin alpha-4 (Homo sapiens) (UniProt P13612+P05556); assay: alpha4beta1 integrin LIBS antibody binding reduction – U937 cells, HUTS-21 mAb, flow cytometry, validation set, VLA-4 allosteric modulator project, pilot screen (AID 2674;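 active = inhibition above 50%, about 3 SD of the validation set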;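 also: antibody binding induced by the VLA-4 ligand LDV present at three times its Kd; 0% = LDV ligand with antibody and no compound and 100% = antibody without LDV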); details: HUTS-21 LIBS mAb binding, at 6.7 µM, stronger effect = higher value, binding induced by LDV ligand
Chain of Integrin beta-1 (Homo sapiens) + Integrin alpha-4 (Homo sapiens) (P05556 whole entry, looked up): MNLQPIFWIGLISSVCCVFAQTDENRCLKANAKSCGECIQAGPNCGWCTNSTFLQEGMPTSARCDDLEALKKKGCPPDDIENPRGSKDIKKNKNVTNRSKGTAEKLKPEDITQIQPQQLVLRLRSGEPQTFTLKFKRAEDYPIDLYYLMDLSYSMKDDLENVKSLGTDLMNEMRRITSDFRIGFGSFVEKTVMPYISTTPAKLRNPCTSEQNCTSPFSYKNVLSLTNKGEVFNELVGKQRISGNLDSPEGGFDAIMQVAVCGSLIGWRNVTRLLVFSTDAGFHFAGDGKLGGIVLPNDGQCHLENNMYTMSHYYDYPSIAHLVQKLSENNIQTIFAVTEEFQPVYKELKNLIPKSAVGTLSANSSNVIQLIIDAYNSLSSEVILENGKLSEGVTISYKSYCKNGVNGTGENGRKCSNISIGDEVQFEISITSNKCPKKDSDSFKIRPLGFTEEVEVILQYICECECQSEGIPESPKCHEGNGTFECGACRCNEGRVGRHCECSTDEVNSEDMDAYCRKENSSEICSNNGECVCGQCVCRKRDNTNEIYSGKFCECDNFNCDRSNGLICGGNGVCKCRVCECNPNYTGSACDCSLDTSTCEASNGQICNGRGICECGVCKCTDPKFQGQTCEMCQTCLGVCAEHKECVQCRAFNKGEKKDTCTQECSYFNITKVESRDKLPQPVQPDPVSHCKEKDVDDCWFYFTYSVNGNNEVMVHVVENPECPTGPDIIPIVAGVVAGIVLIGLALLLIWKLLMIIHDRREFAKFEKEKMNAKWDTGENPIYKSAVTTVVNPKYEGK
Chain of Integrin beta-1 (Homo sapiens) + Integrin alpha-4 (Homo sapiens) (P13612 whole entry, looked up): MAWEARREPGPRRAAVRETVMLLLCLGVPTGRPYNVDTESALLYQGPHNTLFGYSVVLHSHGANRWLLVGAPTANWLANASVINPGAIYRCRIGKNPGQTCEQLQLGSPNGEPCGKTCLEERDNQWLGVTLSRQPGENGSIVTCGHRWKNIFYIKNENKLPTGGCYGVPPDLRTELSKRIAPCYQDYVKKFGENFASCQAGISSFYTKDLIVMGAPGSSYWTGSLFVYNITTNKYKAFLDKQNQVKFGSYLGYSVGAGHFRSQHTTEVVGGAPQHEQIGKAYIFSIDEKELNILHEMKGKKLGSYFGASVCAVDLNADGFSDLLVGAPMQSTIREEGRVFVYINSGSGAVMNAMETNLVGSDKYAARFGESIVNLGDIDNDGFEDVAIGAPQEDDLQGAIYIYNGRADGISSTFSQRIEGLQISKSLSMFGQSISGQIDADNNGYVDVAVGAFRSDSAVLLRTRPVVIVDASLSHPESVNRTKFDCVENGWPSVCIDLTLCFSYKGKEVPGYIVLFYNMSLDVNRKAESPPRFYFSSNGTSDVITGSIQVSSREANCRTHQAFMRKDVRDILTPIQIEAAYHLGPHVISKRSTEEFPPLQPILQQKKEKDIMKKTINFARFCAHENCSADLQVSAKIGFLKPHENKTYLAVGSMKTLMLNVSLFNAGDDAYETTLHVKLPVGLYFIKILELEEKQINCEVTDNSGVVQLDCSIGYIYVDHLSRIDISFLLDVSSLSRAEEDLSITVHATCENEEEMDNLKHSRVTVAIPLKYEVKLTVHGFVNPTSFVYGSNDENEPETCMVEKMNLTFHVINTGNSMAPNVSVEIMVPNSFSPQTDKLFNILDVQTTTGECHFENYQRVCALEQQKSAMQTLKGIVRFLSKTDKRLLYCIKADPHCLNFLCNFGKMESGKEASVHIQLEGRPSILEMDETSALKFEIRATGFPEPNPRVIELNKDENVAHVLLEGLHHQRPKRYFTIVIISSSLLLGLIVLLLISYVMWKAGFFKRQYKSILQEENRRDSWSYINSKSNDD

[12] = calorie-restriction mimetic ROS inhibitors, yeast – validation compound set, pilot screen (AID 2706;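 active = superoxide response below 65% of plate, a cut near 3 SD across the whole screen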;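 also: yeast exposed to compound for one week at 30 degrees C before staining; 100% = mean of all compound wells on the same plate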); details: S. cerevisiae aging, superoxide DHE fluorescence; at 10 µM; stronger effect = lower value
[13] = molecular target: Beta-adrenergic receptor kinase 1 (Homo sapiens) (UniProt P25098); assay: GRK2 binders displacing RNA aptamer, biochemical, validation, human GRK2, bead flow cytometry (AID 488806;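 active = aptamer binding inhibition above 30%, about 3 SD of noise from non-fluorescent compounds; inactive = inhibition at or below 30%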); details: bead-bound GRK2, FAM-aptamer displacement, at 10 µM, stronger effect = higher value
Chain of Beta-adrenergic receptor kinase 1 (Homo sapiens) (P25098 whole entry, looked up): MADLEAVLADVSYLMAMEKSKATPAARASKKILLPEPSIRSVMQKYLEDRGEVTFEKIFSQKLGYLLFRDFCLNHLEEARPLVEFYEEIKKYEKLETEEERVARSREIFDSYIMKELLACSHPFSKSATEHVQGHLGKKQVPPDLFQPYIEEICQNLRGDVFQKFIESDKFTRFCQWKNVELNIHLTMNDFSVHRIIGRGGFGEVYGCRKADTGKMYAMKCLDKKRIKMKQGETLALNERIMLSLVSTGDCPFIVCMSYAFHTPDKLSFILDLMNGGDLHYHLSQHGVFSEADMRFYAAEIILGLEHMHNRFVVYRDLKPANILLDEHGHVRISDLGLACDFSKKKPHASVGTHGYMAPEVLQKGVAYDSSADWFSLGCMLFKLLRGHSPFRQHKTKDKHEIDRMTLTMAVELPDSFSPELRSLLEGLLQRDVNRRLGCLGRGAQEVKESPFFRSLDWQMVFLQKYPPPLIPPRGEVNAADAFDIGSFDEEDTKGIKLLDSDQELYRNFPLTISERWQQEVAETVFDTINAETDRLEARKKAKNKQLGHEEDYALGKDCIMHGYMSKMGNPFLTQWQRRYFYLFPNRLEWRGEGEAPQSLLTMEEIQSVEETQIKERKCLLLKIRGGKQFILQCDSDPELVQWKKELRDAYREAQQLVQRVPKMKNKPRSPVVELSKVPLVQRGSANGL

[14] = molecular target: Beta-2 adrenergic receptor (Homo sapiens) (UniProt P07550); assay: agonist-induced loss of surface beta2AR – cell-based, FAP fluorogen, flow cytometry, validation set, pilot screen (AID 504459;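 active = percent response above 42, roughly 3 SD of non-fluorescent test compounds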;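 also: agonist-driven loss of surface beta2AR via internalization measured by FAP dye flow cytometry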); details: Am2.2-beta2AR cells, at 10 µM, stronger effect = higher value
Chain of Beta-2 adrenergic receptor (Homo sapiens) (P07550 whole entry, looked up): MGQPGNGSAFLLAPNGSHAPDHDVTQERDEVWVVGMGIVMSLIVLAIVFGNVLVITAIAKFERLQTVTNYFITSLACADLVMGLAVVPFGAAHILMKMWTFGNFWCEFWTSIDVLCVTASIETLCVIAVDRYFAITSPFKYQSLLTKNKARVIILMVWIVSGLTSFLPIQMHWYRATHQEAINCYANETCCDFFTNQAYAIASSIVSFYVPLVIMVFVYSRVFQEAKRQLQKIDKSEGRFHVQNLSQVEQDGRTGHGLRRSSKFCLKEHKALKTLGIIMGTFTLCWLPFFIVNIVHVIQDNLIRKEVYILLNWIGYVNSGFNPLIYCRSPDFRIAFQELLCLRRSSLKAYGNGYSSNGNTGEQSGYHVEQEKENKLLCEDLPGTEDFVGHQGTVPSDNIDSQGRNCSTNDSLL

[15] = molecular target: AP-2 complex subunit beta (Homo sapiens) (UniProt P63010); assay: beta-arrestin/AP2 interaction blockers – biochemical, validation set, GST-AP2 beads, flow cytometry, pilot screen (AID 504541;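 active = inhibition above 54%, about 3 SD of non-fluorescent compounds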;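 also: AP2 carries R879A mutation and is captured from E. coli lysate; bead-bound FITC arrestin peptide fluorescence measuring arrestin peptide binding to AP2; 0% = DMSO wells and 100% = excess unlabeled arrestin peptide control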); details: FITC arrestin peptide, at 10 µM, stronger effect = higher value, AP2 beta2 appendage fragment, R879A mutant
Chain of AP-2 complex subunit beta (Homo sapiens) (P63010 whole entry, looked up, the tested form may be a part, one chain of several): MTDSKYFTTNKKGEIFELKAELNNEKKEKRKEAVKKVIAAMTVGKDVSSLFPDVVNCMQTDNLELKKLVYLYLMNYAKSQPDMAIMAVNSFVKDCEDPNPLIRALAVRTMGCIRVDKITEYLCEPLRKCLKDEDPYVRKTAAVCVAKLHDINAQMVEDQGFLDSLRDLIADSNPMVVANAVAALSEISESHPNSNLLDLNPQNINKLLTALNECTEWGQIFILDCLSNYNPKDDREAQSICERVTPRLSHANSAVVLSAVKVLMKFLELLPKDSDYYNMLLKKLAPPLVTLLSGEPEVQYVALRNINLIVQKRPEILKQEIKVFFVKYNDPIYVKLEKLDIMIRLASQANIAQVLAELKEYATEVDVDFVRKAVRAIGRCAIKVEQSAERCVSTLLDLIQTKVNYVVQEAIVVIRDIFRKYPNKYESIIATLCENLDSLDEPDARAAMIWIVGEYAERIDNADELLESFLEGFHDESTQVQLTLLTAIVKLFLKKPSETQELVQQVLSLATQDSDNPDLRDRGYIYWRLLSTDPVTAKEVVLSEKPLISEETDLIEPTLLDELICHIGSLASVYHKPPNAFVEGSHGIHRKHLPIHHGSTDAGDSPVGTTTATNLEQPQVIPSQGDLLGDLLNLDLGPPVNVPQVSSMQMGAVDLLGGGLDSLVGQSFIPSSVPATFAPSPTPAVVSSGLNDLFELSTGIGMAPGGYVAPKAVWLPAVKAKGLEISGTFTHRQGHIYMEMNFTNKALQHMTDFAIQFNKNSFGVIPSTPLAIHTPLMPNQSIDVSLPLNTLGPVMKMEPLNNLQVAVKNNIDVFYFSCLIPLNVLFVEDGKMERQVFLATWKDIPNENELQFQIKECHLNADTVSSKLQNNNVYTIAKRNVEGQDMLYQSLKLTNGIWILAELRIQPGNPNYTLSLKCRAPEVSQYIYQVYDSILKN

[16] = cytosolic pH regulators acting via V-ATPase – S. cerevisiae, pHLuorin, HTS validation (AID 504600; in the data active = response above about 15%;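 also: plate controls were DMSO for no effect and reference compound for full effect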); details: V-ATPase proton transport, at 10 µM, stronger effect = higher value
[17] = system: anti-desmoglein-3 scFv antibody binding to human DSG3; assay: blockers of pathogenic pemphigus antibody–desmoglein-3 binding – biochemical, validation compound set, bead-based, flow cytometry, pilot screen (AID 588368;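 active = binding below the plate cutoff, the plate median minus 3 SD, with a reading above zero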;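 also: signal is the median channel fluorescence of bead-bound GFP antibody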); details: Protein G beads, DSG3-Fc, scFv-GFP binding, at 10 µM, stronger effect = lower value
[18] = Nile Red efflux blockade in pump-expressing yeast – validation compound set, multiplex, phenotypic, pilot screen (AID 588506;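 active = efflux inhibition above 0.42, the validation set average plus 4 SD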;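 also: Nile Red retained in cells so higher fluorescence means more efflux inhibition; 0 = negative control wells and 1 = enniatin B 25 µM full block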); details: S. cerevisiae pump-expressing triplex, Nile Red efflux flow cytometry; at 10 µM; stronger effect = higher value; the pumps come from Candida albicans
[19] = molecular target: ATP-binding cassette sub-family B member 6 (Homo sapiens) (UniProt Q9NP58); assay: blockers of ABCB6-driven porphyrin uptake – K562-ABCB6 cells, flow cytometry, validation set, pilot screen (AID 588550); details: K562-ABCB6 porphyrin accumulation, 1 h, at 10 µM, stronger effect = higher value;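 also: 0% = DMSO wells and 100% = benzethonium chloride 70 µM positive control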
Chain of ATP-binding cassette sub-family B member 6 (Homo sapiens) (Q9NP58 whole entry, looked up): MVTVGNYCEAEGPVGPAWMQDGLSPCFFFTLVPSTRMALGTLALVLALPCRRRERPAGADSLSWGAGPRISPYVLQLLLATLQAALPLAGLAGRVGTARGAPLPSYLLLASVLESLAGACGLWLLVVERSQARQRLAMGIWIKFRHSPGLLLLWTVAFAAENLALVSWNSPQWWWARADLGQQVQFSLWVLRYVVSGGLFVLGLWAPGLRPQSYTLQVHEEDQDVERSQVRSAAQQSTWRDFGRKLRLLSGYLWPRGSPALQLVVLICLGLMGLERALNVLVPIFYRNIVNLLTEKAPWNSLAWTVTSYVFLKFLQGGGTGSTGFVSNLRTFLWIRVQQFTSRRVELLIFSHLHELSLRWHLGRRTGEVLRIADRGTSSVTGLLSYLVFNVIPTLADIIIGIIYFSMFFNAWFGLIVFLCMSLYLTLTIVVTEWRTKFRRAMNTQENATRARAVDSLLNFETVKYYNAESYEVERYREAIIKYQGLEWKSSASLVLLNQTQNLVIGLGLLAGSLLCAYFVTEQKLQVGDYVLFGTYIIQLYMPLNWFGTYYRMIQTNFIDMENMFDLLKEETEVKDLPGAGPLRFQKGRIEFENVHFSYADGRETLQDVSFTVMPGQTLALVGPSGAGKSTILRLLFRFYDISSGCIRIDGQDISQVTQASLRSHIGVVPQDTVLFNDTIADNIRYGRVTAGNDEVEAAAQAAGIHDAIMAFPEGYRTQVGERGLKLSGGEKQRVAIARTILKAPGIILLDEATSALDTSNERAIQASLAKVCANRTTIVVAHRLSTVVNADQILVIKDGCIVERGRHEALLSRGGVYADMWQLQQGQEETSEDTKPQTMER

[20] = AML differentiation inducers, ER-HoxA9 marrow cells – cell-based, GFP/MAC1 double positive, flow cytometry, validation set, primary screen (AID 588685;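 active = differentiation response of at least 50%, scaled between solvent and reference control, from cells with both markers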;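 also: compound exposure lasts four days before antibody staining and flow analysis; 0% = DMSO wells and 100% = 5 µM fulvestrant positive control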); details: stronger effect = higher value, normalized: vehicle 0, fulvestrant 100
[21] = measured here: daughter cell gate
[22] = measured here: mother cell gate
[23] = measured here: mother cell gate response

O=[N+]([O-])c1ccc(O)c2ncccc12
inactive: percent of DMSO control GFP [1] 99.7% | GFP response vs DMSO [2] 122% | percent response of DMSO control [3] 81.5% | GFP response vs DMSO [6] 104% | GFP response vs DMSO [8] 120% | GFP response, % of DMSO [9] 138% | vesicle binding response [10] 159% | inhibition [11] -1.12% | aptamer binding inhibition [13] 0% | response [14] -20% | inhibition [15] -6.92% | binding (% of control) [17] 83.2% | efflux inhibition (fraction of control) [18] -0.13 | inhibition [19] 1% | differentiation response [20] -3.02%
99.8%: GFP response vs DMSO [6, 21]
active: GFP response vs DMSO [4] 375% | GFP response, % of DMSO [5] 152% | GFP response relative to DMSO [7] 274% | superoxide response (% of plate) [12] 56.6% | response [16] 65.3%
126%: GFP response, % of DMSO [9, 22]
99.2%: GFP response vs DMSO [6, 22]
59.9%: double positive events [10]
245%: GFP response relative to DMSO [7, 23]
121%: GFP response, % of DMSO [9, 21]

COc1ccc(C(=O)NCC2OCCc3ccccc32)cc1 (stereo not drawn)
97.3%: GFP response, % of DMSO [9, 22]
inactive: percent of DMSO control GFP [1] 90% | percent response of DMSO control [3] 120% | GFP response vs DMSO [4] 107% | GFP response, % of DMSO [5] 107% | GFP response vs DMSO [6] 96.4% | GFP response relative to DMSO [7] 103% | GFP response vs DMSO [8] 102% | GFP response, % of DMSO [9] 98.3% | vesicle binding response [10] 122% | inhibition [11] -2.27% | superoxide response (% of plate) [12] 92.6% | aptamer binding inhibition [13] 1% | response [14] -2.23% | inhibition [15] 7.24% | response [16] -0.15% | binding (% of control) [17] 103% | efflux inhibition (fraction of control) [18] -0.28 | inhibition [19] 4% | differentiation response [20] 2.46%
active: GFP response vs DMSO [2] 150%
64.3%: double positive events [10]
99.1%: GFP response, % of DMSO [9, 21]
97.2%: GFP response vs DMSO [6, 22]
102%: GFP response relative to DMSO ([7]; measured here: daughter cell gate response)
97.1%: GFP response vs DMSO [6, 21]
104%: GFP response relative to DMSO [7, 23]
